# Screens (PubChem BioAssay)
# DT40 TDP1 CPT – growth inhibition of DT40 Tdp1-/-;hTDP1 cells with camptothecin (screen for TDP1 inhibitors); chicken DT40 Tdp1-/-;hTDP1 cells + 20 nM CPT, ATP luminescence, 48 h; 12% of 420,000 active; Potency, µM (titrated, usually from 46.2 µM), inactives show top-dose activity change, negative = growth inhibition, actives largely listed as inhibitors; AID 686979; further: potency means the concentration at half of the fitted maximal effect; on the % scale 0 is the no-effect control and ±100 the full control effect; nearly all actives have a fitted effect of over 55% in size
#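 Chicken DT40 Tdp1-/- cells stably complemented with human TDP1 were seeded at 400 cells/well in medium containing 20 nM camptothecin, exposed to pin-transferred compounds, and grown at 37 °C for at least 48 hr. Viability was read as ATP luminescence.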
# TDP1 inh – blocks human tyrosyl-DNA phosphodiesterase 1 | Q9NUW8 | recombinant TDP1, AlphaScreen DNA substrate cleavage | Potency, µM (doses to about 130 µM), inactives show at the highest dose activity change, negative = inhibition, most hits filed as inhibitors | 0.28% of 350,000 active; further: potency means the concentration at half of the fitted maximal effect; on the % scale 0 is the no-effect control and ±100 the full control effect; nearly all actives have a fitted effect of over 40% in size
# Target sequence (Q9NUW8 whole entry, looked up): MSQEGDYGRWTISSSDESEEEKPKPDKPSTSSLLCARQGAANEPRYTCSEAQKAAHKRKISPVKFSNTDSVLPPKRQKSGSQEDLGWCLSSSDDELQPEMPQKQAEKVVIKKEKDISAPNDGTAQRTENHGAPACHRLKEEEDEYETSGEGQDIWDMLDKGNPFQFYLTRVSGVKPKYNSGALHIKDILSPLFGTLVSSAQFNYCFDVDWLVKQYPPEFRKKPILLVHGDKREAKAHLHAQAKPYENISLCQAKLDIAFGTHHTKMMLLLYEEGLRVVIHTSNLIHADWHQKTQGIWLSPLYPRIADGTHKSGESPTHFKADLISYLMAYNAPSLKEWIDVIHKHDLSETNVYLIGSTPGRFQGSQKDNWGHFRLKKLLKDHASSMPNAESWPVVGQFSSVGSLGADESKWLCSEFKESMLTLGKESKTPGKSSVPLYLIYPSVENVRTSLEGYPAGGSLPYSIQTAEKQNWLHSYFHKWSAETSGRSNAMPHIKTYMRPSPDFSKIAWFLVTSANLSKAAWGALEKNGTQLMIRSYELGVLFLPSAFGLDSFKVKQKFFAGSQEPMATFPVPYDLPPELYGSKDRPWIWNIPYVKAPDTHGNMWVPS
#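 Enzyme-compound mixtures sat 15 min at room temperature, followed by a 5 min reaction with 15 nM final substrate and 10 min with AlphaScreen beads. Recombinant human Tdp1 was used at 1 nM final.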
# TDP1 cell noCPT – qHTS for Inhibitors of human tyrosyl-DNA phosphodiesterase 1 (TDP1): qHTS in cells in absence of CPT. Potency, µM (titrated, usually from 46.2 µM), inactives show at the highest dose activity change, negative = growth inhibition, usual class: inhibitors. DT40 Tdp1-/- hTDP1 cells, no CPT, ATP luminescence, 48 h. AID 686978, 2013. 15% of 420,000 active; further: potency means the concentration at half of the fitted maximal effect; on the % scale 0 is the no-effect control and ±100 the full control effect; nearly all actives have a fitted effect of over 55% in size
#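 Stably hTDP1-transfected Tdp1-null chicken DT40 cells were treated with library compounds minus camptothecin and grown for at least 48 hr at 37 °C, after which cellular ATP was quantified by luminescence.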
# IL-1B inflam inh – inflammasome signaling inhibition, IL-1 beta readout; THP-1 LPS/ATP IL-1B secretion, AlphaLISA, 16 h; stronger effect = lower value; activity change, % at 57.5 µM; 4.7% of 360,000 active; in the data active means activity change below about -50%; inconclusive means mostly about -30% to -49%; further: on the % scale 0 is the no-effect control and ±100 the full control effect
#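 THP-1 cells pretreated 1 hr with compounds (up to 57.5 uM final), then stimulated with LPS (250 ng/mL final) plus ATP (1.25 mM final); secreted IL-1B measured by AlphaLISA after 16 hr, decreased signal indicating inhibition.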
# TGFb SMAD3 inh – blocks TGF-b signaling; HepG2 CAGA-GFP TGF-b/SMAD3 reporter, GFP fluorescence, 18 h; TGF-beta stimulated, 500 pg/mL final; Potency, µM (doses to about 46.1 µM), inactives show at the highest dose activity, negative = inhibition, actives largely listed as inhibitors; 1.2% of 410,000 active; further: potency means the concentration at half of the fitted maximal effect; on the % scale 0 is the no-effect control and ±100 the full control effect; nearly all actives have a fitted effect of over 65% in size
#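 Read-out: total well GFP (ex488/em500-530) summed from mean per-cell fluorescence. Cells: HEPG2 CAGA-GFP, 1% FBS DMEM, 18 h at 37 degrees C with 500 pg/mL final TGF-beta. Unstimulated wells served as the full-inhibition control; stimulated DMSO wells = 0%.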
# HepG2 viability – HepG2 cytotoxicity, counter-screen for TGF-b inhibitors. HepG2 CAGA-GFP viability, ATP luminescence, 18 h. Potency, µM (highest dose often 46.1 µM), for inactives: at the top dose activity change, negative = cytotoxicity, most hits filed as cytotoxic. 0.76% of 410,000 active. AID 588856; further: potency means the concentration at half of the fitted maximal effect
#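 HepG2 CAGA-GFP cells (1000/well, DMEM with 1% FBS) received compound, then TGF-beta at 500 pg/mL final, and were incubated 18 hours at 37 degrees C. Viability was read by CellTiter-Glo luminescence. Media-only wells were set as complete cell-killing and DMSO as no toxicity.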
# * = called active by the depositor; ? = inconclusive; . = no result given; [ ] = another dose, or the depositor's remark. Shown are actives, neighbours in structure and some others; about 18% of the full set was active somewhere. Unless noted, the call rests on the fitted dose curve; in most records, active means well fitted curve in the direction sought with a large enough effect; inconclusive means small, poorly fitted or top-dose-only effect, or another doubt; inactive means no such curve, though single readings can be large; an effect the other way counts as inactive or inconclusive.
SMILES,DT40 TDP1 CPT,TDP1 inh,TDP1 cell noCPT,IL-1B inflam inh,TGFb SMAD3 inh,HepG2 viability
CCSC1=NC2(CCCCC2)Nc2sc3c(c21)CCCC3,23.1µM*,7.0%,?,-22.2,3.0%,-16.1%
Cc1cnc(C(=O)Nc2ccc(N3CCN(C(=O)OC(C)(C)C)CC3)cc2)cn1,4.61µM*,2.3%,2.31µM*,50.3,-17.4%,-14.5%
CC1Oc2ccc(C#N)cc2N(Cc2cccc(F)c2)C1=O (stereo not given),3.9%,.,-16.0%,6.1,-4.3%,24.4%
Cc1ccc(NC(=O)Nc2c(C)n(C)n(-c3ccccc3)c2=O)cc1C,16.4µM*,2.5%,23.1µM*,13.1,-13.1%,-14.3%
COC(=O)c1c(-c2cccs2)csc1NC(=O)c1ccc(C(C)C)cc1,?,?,14.6µM*,.,-0.3%,-12.7%
CN1CCc2c(sc3c2C(=O)NC(c2ccc(OC(=O)c4ccc(Cl)cc4)cc2)N3)C1 (stereo not given),?,1.3%[12.3 µM],?,.,63.3%,-13.4%
Cc1c(C(=O)OCC(=O)c2c(N)n(CC(C)C)c(=O)n(C)c2=O)oc2ccccc12,?,-2.5%[56.1 µM],23.1µM*,-5.1,?,-2.8%
COc1cccc(N=Nc2c(N)[nH]n3c(=O)cc(-c4ccccc4)nc23)c1,9.2µM*,5.0%,7.31µM*,-1.8,0.6%,-47.0%
CCc1ccccc1NC(=O)C1COc2ccccc2O1 (stereo not given),1.8%,.,-2.0%,-2.3,-0.7%,-25.9%
COc1cc(OC)cc(C(=O)N[C@H](C(=O)OCC(=O)Nc2ccc3c(c2)OCO3)C(C)C)c1,-29.1%,2.0%,-28.7%,61.6,-8.2%,0.6%
CCOC(=O)c1c(NC(=O)CSc2cn(CCNC(=O)c3ccccc3OC)c3ccccc23)sc2c1CCCC2,?,8.4%,23.1µM*,.,?,-3.2%
Cn1c(N)c(C(=O)CSc2n[nH]c(N)n2)c(=O)n(C)c1=O,0.2%,-7.8%,-2.6%,0.0,0.0%,-4.5%
c1ccc(C2=Nn3c(nnc3-c3cc(-c4ccccc4)n[nH]3)SC2)cc1,?,4.7%,?,-1.5,?,-16.5%
CCCn1nc(C(=O)NC2CCCC2)c2ccccc2c1=O,-15.0%,0.1%,?,17.1,19.2%,6.4%
CC(=O)c1ccc(N2CCN(S(=O)(=O)c3ccc(-c4cc(C(F)(F)F)on4)s3)CC2)cc1,-27.6%,0.0%,?,.,-0.4%,2.5%
COc1ccc(NC(=O)Cn2c(=O)n(-c3ccc(C)c(C)c3)c(=O)c3c(C)c(C)sc32)cc1,-27.6%,0.0%,-4.5%,.,1.7%,3.9%
Cc1nc2nc(NC(=O)c3ccc(Cl)cc3)[nH]n2c(=O)c1Cc1ccccc1,-0.2%,7.0%,-5.7%,.,-22.5%,0.1%
Cc1cc(NC(=O)COC(=O)C2CC(=O)N(c3cccc(Cl)c3)C2)no1 (stereo not given),-21.5%,4.5%[0.0935 µM],-15.7%,4.4,-0.2%,8.9%
Cc1cc[n+](-c2[nH]c(=O)sc2/C=N/N=C(\[O-])c2ccncc2)cc1,-11.5%,39.8µM*,2.3%,5.8,-24.4%,-0.4%
COc1cccc(NC(=O)Cc2nc(-c3ccccc3)sc2-c2ccc(C)cc2)c1,?,2.6%,16.4µM*,3.2,-12.4%,-10.6%
CCc1ccc(CN(Cc2ccco2)C(=O)COc2ccccc2Cl)cc1,?,-2.3%,23.1µM*,.,?,-37.3%
CC1(c2ccc(Cl)cc2)NC(=O)N(CC(=O)Nc2ccc(N3CCCCC3)cc2)C1=O (stereo not given),?,6.7%[0.505 µM],-29.2%,-14.8,-12.0%,-2.2%
CCCC1(CCC)NC(=O)N(CC(=O)c2cc(C)n(-c3ccc4c(c3)OCO4)c2C)C1=O,?,10.5%,20.6µM*,-11.7,5.1%,14.7%
CC(C)n1c(=O)n(CC(=O)NCC2CCCO2)c(=O)c2c3c(sc21)COC(C)(C)C3 (stereo not given),8.8%,1.6%,-6.1%,-4.7,-0.1%,-22.9%
CCOc1ccc(CCN2C(=O)C(=O)N([C@@H](CC(C)C)CN3CCC[C@H]3CN3C(=O)C(=O)NC[C@@H]3Cc3ccc(O)cc3)C[C@@H]2Cc2ccccc2)cc1,?,.,16.4µM*,-3.1,.,.
SMILES,DT40 TDP1 CPT,TDP1 inh,TDP1 cell noCPT,IL-1B inflam inh,TGFb SMAD3 inh,HepG2 viability
CCOCCCNC(=O)C(c1ccccc1)N(Cc1ccc2c(c1)OCO2)C(=O)c1ccccc1O (stereo not given),4.5%,2.7%,-21.9%,-8.6,6.4%,-0.4%
C=Cc1ccc(CSc2nc(-c3ccc(C)cc3)nc3c2Cc2c(CO)cnc(C)c2O3)cc1,14.6µM*,0.0%,16.4µM*,.,-15.1%,-15.5%
CCCCCCn1c(SCC(=O)Nc2cc(C)on2)nc2ccccc2c1=O,?,2.6%,10µM*,16.2,-9.1%,5.0%
c1ccc(Cc2nnc(SCc3nc(-c4cccs4)no3)n2-c2ccccc2)cc1,?,3.7%,?,.,?,-24.5%
CCOC(=O)c1c(CN2CCOCC2)n(C)c2cc(Br)c(O)c(CN(C)C)c12,?,-3.3%,?,?,-7.6%,1.1%
CC1(C)CC2CC(C)(CN2Cc2c(O)ccc3ccccc23)C1 (stereo not given),?,7.5%,13µM*,-17.2,-24.1%,-18.9%
O=C(COc1ccc2ccc(=O)oc2c1)Nc1ccc(CCO)cc1,-7.1%,4.0%,-5.1%,5.5,16.4%,0.1%
O=C(NCCc1nc2ccccc2n1Cc1ccc(Cl)cc1)c1ccccc1,?,0.0%,?,.,?,-36.0%
Cc1nnsc1C(=O)N/N=C/c1ccc2ccccc2c1O,1.03µM*,8.2%,0.82µM*,57.3,2.3%,2.2%
CN(C)S(=O)(=O)c1cccc(C(=O)NCCOC(=O)c2cc(F)c(F)cc2Cl)c1,13.1%,.,-17.2%,31.5,11.0%,-4.3%
Cc1[nH]n(-c2ccccc2)c(=O)c1/C=N\NC(=O)C1COc2ccccc2O1 (stereo not given),3.26µM*,10.5%,5.17µM*,19.4,0.0%,-24.9%
COc1cccc(NC(=O)C2(C)CCN2Cc2ccc(OC(C)C)cc2)c1 (stereo not given),?,.,?,0.0,14.2%,-10.9%
CCN1CCN(Cc2ccc(NC(=O)c3ccc(C)c(/C=C/c4cnc(Nc5cc(N6CCNCC6)nc(C)n5)cn4)c3)cc2C(F)(F)F)CC1,3.26µM*,.,14.6µM*,-99.8*,?,17.8µM*
